Test results taken from ChEMBL document CHEMBL3988442, “University of Dundee, Small-Polar-MMV Screening Library” (2021).
Screen size: about 67,000 compounds; about 300 (0.45%) showed an effect of 50% or more. The sample holds strong results, similar compounds and a random draw of the others, so the mix is not that of the screen.

Target: Polyketide synthase Pks13 (Mycobacterium tuberculosis (strain ATCC 25618 / H37Rv)) (UniProt I6X8D2)
Assay: Mycobacterium tuberculosis Polyketide synthase 13 Thioesterase (PKS13)
Format: functional
Parameters: scale not given: in the data most compounds retested in dose-response had high values
Settings: 30 µM

Sequence of Polyketide synthase Pks13 (Mycobacterium tuberculosis (strain ATCC 25618 / H37Rv)) (I6X8D2 whole entry): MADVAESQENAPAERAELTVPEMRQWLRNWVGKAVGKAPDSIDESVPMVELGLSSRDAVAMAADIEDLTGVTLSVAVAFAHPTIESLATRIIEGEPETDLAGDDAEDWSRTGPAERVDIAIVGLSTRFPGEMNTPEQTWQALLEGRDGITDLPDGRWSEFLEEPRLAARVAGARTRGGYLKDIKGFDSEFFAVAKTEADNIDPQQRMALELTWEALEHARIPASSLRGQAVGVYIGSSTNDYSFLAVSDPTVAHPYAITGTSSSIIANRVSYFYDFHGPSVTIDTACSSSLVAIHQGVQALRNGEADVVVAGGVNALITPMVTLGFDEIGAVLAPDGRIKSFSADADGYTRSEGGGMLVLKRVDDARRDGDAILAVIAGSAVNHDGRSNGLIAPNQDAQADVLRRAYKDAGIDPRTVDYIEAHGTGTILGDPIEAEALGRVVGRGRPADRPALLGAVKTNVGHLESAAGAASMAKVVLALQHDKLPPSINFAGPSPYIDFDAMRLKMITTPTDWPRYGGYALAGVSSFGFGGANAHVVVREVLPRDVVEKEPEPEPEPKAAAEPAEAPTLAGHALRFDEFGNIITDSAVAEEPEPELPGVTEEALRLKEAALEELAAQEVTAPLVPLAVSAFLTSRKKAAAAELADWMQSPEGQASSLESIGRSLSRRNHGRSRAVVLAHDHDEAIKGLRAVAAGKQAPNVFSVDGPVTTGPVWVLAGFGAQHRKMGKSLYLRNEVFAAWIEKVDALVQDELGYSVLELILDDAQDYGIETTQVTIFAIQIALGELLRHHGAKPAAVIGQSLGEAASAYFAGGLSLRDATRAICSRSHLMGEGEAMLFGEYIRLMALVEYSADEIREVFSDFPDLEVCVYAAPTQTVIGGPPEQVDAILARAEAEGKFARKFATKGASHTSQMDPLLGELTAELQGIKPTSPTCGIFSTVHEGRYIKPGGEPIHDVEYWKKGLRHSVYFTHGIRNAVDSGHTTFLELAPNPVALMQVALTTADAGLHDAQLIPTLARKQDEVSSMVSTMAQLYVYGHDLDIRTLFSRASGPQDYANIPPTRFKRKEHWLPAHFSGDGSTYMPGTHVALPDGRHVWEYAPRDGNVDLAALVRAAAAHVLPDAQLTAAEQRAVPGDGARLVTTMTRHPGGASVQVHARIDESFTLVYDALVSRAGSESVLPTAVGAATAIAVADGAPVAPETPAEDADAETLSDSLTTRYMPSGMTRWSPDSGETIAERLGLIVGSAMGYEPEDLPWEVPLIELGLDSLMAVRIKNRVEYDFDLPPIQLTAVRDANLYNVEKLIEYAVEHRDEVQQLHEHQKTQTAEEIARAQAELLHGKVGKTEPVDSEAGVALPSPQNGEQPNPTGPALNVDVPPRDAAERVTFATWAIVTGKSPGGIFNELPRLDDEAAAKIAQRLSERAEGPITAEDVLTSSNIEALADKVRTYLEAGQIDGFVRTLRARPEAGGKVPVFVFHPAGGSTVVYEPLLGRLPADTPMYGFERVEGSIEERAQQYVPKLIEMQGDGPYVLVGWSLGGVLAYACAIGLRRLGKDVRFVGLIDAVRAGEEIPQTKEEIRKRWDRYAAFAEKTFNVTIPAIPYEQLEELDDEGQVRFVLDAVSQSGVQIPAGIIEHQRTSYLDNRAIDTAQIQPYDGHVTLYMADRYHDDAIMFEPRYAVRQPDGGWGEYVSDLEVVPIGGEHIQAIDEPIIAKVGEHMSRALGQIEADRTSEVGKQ

SMILES	Percent Effect [%]
O=c1[nH]c(NCCO)nc2c1C1(CCCC1)Cc1ccccc1-2	12.1
CSc1ncccc1C(=O)N1C[C@H]2CC[C@@H]1CN(c1cnccn1)C2	-2.08
COc1ccc2c(c1)c(-c1nc(C)ncc1CN)cn2C	-1.61
O=C(c1ccco1)N1CCO[C@@H]2CN(c3ccccn3)CC[C@@H]2C1	52.6
CN(C)C(=O)c1cnc(-c2ccc3c(c2)OCO3)s1	70.4
O=C(c1cnc2c(cnn2C2CCCC2)c1)N1CCN(CCO)CC1	90.8
c1ccc2c(c1)CCN(c1ncnc3sc4c(c13)CCNC4)C2	-23.8
CN(C)c1ccc(CNc2cncc(-n3cccn3)n2)cc1	27.6
CC(=O)N1CCCc2sc(C(=O)Nc3ccc(C)nc3)nc21	-22.2
CN(C)c1nccc(-c2c[nH][nH]c2=O)n1	51.4
CCc1cc(C(=O)N2CCC(c3cc4ncccc4cn3)CC2)no1	-21.6
CC(C)(C)OC(=O)N1CCCCC1C(=O)NCc1cc[nH]n1 (configuration not stated)	-18.2
Cc1cccc(CN2C(=O)CC[C@@H]3[C@H]2CCN3C(=O)c2ccsc2)n1	-13.6
Cc1noc([C@@H]2CCO[C@@H]3CCN(Cc4cccs4)C[C@@H]32)n1	2.92
CN(C)c1ccc(C(=O)NCc2ccc(N3CCOCC3)cc2)cn1	-1.83
Cn1cc(-c2ccnc(NCC3CC3)n2)cn1	-14.8
O=C(Nc1ccccc1)N1C[C@@H]2OCCN(C(=O)c3ccco3)[C@@H]2C1	-42.5
CC(C)N1CCCC(C(=O)N2CCN(c3nsc4ccccc34)CC2)C1 (configuration not stated)	-2.9
CC1(NC(=O)Cc2csc(-c3ccccc3Cl)n2)CCS(=O)(=O)C1 (configuration not stated)	-7.78

SMILES	Percent Effect [%]
CCOC(=O)[C@@H]1[C@@H](c2ccccc2)CN2CCN(S(C)(=O)=O)C[C@H]12	-1.54
O=C(O)[C@]12CCCN(Cc3ccccc3)C[C@H]1CN(c1ncccn1)C2	-25.9
c1coc(CN2C[C@@H]3CCCO[C@@H]3[C@H](N3CCCC3)C2)c1	-16.1
Cc1ncc2c(n1)CCN(CCCc1nc3ccccc3o1)C2	0.614
CCc1cccc(NS(=O)(=O)c2cc(C)c(C(=O)O)s2)c1	56.8
c1cc(CN2CCO[C@H]3[C@H](OCCN4CCCC4)CC[C@@H]32)ccn1	-11.4
Cc1noc(C)c1CN1C[C@@H]2CCCO[C@@H]2[C@H](NS(C)(=O)=O)C1	-27.6
CS(=O)(=O)NC[C@H]1OC[C@@H]2CN(Cc3cccnc3)CC[C@@H]21	7.73
O=C(Cc1cccc(F)c1)N1CCN2C[C@H](Oc3cncnc3)C[C@H]2C1	-1.46
Cn1cnc(-c2nc(C(=O)NCCN3CCOCC3)c3ccccn23)c1	141
Cn1ncc2c1CN(Cc1cccnc1)CC2COCC1CC1 (configuration not stated)	60.5
Cc1cc(-c2cnc(NC3CCCCC3)nc2-c2ccco2)on1	15
CC(C)(C)c1nc(CNc2ccccc2SCCC(N)=O)cs1	6.99
CCOc1cc(C)ccc1NS(=O)(=O)c1cc(C)c(C(=O)O)s1	-26.3
CSCC(=O)N1C[C@H]2CC[C@@H]1CN(C1Cc3ccccc3C1)C2	-8.9
CN1CCN(C(=O)N2C[C@H]3CC[C@@H]2CN(Cc2ccccc2)C3)CC1	7.3
CC1=CC[C@@H]2CN(C(=O)c3ccc(-c4cc[nH]n4)cc3)C[C@@H]2C1	-21.5
Cn1ccc(C(=O)N2C[C@@H]3CCN(c4cnccn4)C[C@@H]3C2)n1	-2.86
O=C(O)[C@]12CCCN(Cc3cccnc3)[C@@H]1CCN(c1cnccn1)C2	10.4

SMILES	Percent Effect [%]
Cc1cccc(-c2ccc(C(=O)NCCN(C)C3CC3)c(=O)[nH]2)c1	-29.9
Cc1cnc(N2CCC3(CCN(CC4CCCC4)C3=O)CC2)nc1	-3.7
Cc1ccc(C(=O)N(C)Cc2cc(C)on2)cn1	143
Cc1cc(N2CCCC2c2cncc(N(C)C)n2)ncn1 (configuration not stated)	-0.232
O=C(NCC1CC1)[C@H]1C[C@@H]2CCN(Cc3nccs3)C[C@@H]2O1	-42.1
COCCN1CCc2cc(C(=O)NC(C)C)c(NCC3CC3)nc2CC1	45.7
O=c1[nH]c(NC2CCCC2)nc2nccc(-c3ccco3)c12	52.1
CCC1(C)Cc2ccccc2-c2nc(NCCCO)nc(O)c21 (configuration not stated)	37.9
Cc1noc(C)c1CN1CC[C@@H]2O[C@@H](COCC3CC3)CC[C@@H]21	-31.2
CCc1noc(CNc2ccc(CC(=O)N3CCSCC3)cc2)n1	-12.3
CNC(=O)c1cc2c(nc1N(C)C)CCN(C)CC2	-20.6
CNC(=O)CN1CCO[C@H]2CN(CC3CCOC3)C[C@H]21 (some centres not stated)	-18.9
CCc1ccccc1CN1CCN(Cc2ncc[nH]2)[C@H]2CS(=O)(=O)C[C@H]21	-16.6
CCc1nnc(Nc2cccc(C3CCN(C(C)=O)CC3)n2)s1	86.9
Cc1cc(CN2C[C@@H]3COC[C@@H](C(=O)N4CCCCO4)[C@@H]3C2)oc1C	-7.51
O=C(COCc1ccccc1Cl)N1CCN(c2ncccn2)CC1	0.958
CC(=O)c1ccc(N2CCCC(CO)(CCc3ccccc3)C2)nc1 (configuration not stated)	55.1
O=C(c1cnccn1)N1CCN2C[C@H](Oc3cccc(F)c3)C[C@H]2C1	-42.7
CC(C)N1C(=O)CO[C@H]2CCN(C(=O)c3ccc4c(c3)CCC4)CC[C@@H]21	13
